Screens: PubChem BioAssay, National Center for Advancing Translational Sciences (NCATS)
KinaseGlo FLuc – Counterscreen for Luciferase (Kinase-Glo TM) Inhibition; Luciferin 4-monooxygenase (Photuris pensylvanica), Q27757; Kinase-Glo luciferase, ATP luminescence, 8 min; Potency, µM (top dose mostly 38.3 µM), inactives show at the top dose activity change, negative = inhibition, hits mostly inhibitors; 200,000 compounds, 0.28% hits; further: on the % scale 0 is the no-effect control and ±100 the full control effect; nearly all actives have a fitted effect of over 60% in size
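Kinase-Glo luciferase light output from ATP and luciferin was measured with 10 uM ATP, within the enzyme's linear range. Buffer: 50 mM imidazole pH 7.2, 50 mM KCl, 7 mM MgCl2, 0.01% Tween 20, 0.05% BSA; luminescence read after 8 min at ambient temperature.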
ELG1 genotox – qHTS screen for small molecules that induce genotoxicity in human embryonic kidney (HEK293T) cells expressing luciferase-tagged ELG1 | HEK293T ELG1-luciferase reporter, luminescence, 16 h | Potency, µM (highest dose often 46 µM), without a hit: at the highest dose activity change, positive = activation, actives largely listed as activators | 330,000 compounds, 1.3% hits | AID 504466, 2011; further: % of control where 0% means no effect; nearly all actives have a fitted effect of over 60% in size
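HEK293T cells expressing luciferase-tagged ELG1 were exposed to compound or DMSO vehicle for 16 hr at 37 °C and 5% CO2. Luciferase activity was then measured with ONE-Glo after 30 min at room temperature.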
SMN2 splice up – qHTS Assay for Enhancers of SMN2 Splice Variant Expression. 210,000 compounds, 2.8% hits. HEK293 SMN2-luciferase splicing reporter, luminescence, 30-36 h. AID 1458, 2008. Potency, µM (highest dose often 46.1 µM), for inactives: top-dose activity change, positive = activation, hits mostly activators; further: % of control where 0% means no effect; nearly all actives have a fitted effect of over 55% in size
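qHTS luciferase splicing reporter: luminescence rises when SMN2 exon 7 is included in transfected HEK293 cells. Compound exposure lasted 30-36 h at 37C, with 4.5 mM final sodium butyrate as control, followed by a ONE-Glo read.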
Rab9 prom act – qHTS Assay for Rab9 Promoter Activators | Huh7 Rab9 promoter-luciferase reporter, luminescence, 24 h | Potency, µM (highest dose often 9.22 µM), for inactives: at the top dose activation, negative = inhibition, usual class: activators | 320,000 compounds, 2.8% hits; further: % of control where 0% means no effect; nearly all actives have a fitted effect of over 60% in size
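Luminescence from Amplite-detected luciferase (10 minutes, ambient) reports Rab9 promoter activation. Before that, stable Rab9-luciferase Huh7 cells (1500/well, reduced-serum OP-MEM I plus 10% FBS) were exposed to compound for 24 hours at 37C.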
NPC1 prom act – qHTS Assay for NPC1 Promoter Activators | 320,000 compounds, 2.4% hits | Potency, µM (top dose mostly 9.22 µM), for inactives: at the top dose activation, hits mostly activators | Huh7 NPC1 promoter luciferase reporter, 24 h; further: % of control where 0% means no effect; nearly all actives have a fitted effect of over 60% in size
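Luminescence read-out of NPC1 promoter-driven luciferase in stably transfected Huh7 cells; compounds delivered in DMSO and left 24 h at 37C, 5% CO2, qHTS titration format.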
FLuc modulator – qHTS profiling assay for firefly luciferase inhibitor/activator using purifed enzyme and Km concentrations of substrates (counterscreen for miR-21 project). 360,000 compounds, 6.9% hits. AID 588342, 2011. Potency, µM (titrated, usually from 57.5 µM), inactives show at the top dose activity change, negative = inhibition, hits mostly inhibitors. purified FLuc, Km substrates, luminescence inhibition. Luciferin 4-monooxygenase (Photinus pyralis), P08659;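 further: plate controls were vehicle for no effect and reference inhibitor for full effect; nearly all actives have a fitted effect of over 55% in size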
Target sequence (P08659 whole entry, looked up): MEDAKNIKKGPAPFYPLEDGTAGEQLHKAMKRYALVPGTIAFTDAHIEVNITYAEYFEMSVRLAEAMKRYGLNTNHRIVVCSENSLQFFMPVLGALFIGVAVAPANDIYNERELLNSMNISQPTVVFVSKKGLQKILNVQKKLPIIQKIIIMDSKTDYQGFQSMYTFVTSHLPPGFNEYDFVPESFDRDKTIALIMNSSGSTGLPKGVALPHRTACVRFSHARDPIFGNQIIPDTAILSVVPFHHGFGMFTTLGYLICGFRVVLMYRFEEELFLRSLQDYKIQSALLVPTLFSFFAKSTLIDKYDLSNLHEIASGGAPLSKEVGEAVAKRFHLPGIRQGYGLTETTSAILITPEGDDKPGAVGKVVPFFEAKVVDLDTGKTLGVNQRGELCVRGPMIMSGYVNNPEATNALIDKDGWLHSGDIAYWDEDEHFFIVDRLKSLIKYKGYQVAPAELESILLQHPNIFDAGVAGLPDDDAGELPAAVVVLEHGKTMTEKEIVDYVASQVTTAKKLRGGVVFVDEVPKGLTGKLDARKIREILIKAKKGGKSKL
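Purified P. pyralis luciferase (10nM final) with 10uM D-luciferin and 10uM ATP (Km levels) in 50mM Tris acetate pH 7.5, 10mM Mg acetate, 0.01% Tween-20, 0.05% BSA; qHTS 6-point titration, ~60 µM downward; luminescence read.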
Starred values were filed as active, the others as inactive; u = inconclusive; x = no result shown; [ ] = another dose, or the depositor's remark. Most compounds without a hit are left out; they make up all but 7.5% or so of the library. The call rests on the fitted dose curve; in most records, active means well fitted curve in the direction sought with a large enough effect; inconclusive means small, poorly fitted or top-dose-only effect, or another doubt; inactive means no such curve, though single readings can be large; an effect the other way counts as inactive or inconclusive. Potency means the concentration at half of the fitted maximal effect.

SMILES	KinaseGlo FLuc	ELG1 genotox	SMN2 splice up	Rab9 prom act	NPC1 prom act	FLuc modulator
COc1cccc(C(=O)N2CCN(C(=O)COc3ccc4ccccc4c3)CC2)c1	x	-24%	x	-2%	-5%	6µM*
O=C(NNC(=O)c1cc2cc(Br)ccc2oc1=O)c1ccc(O)cc1	-1%	-1%	-4%	-2%	-4%	-17%
Cc1ccc2cc3c(N)c(C(=O)N4CC(=O)Nc5ccccc54)sc3nc2c1	-3%	26%	2%	-4%	-13%	-14%
CCc1ccc(NC(=O)c2cc(C)on2)cc1	-6%	u	6.3µM*	0.89µM*	0.5µM*	3µM*
Cc1ccc(C(=O)N/N=C/c2ccc3c(c2)OCO3)o1	u	u	13µM*	2.8µM*	3.2µM*	6µM*
C(/C=C\c1ccccc1)=Nc1ccc2c(c1)Cc1ccccc1-2	-3%[7.66 µM]	x	0%[9.22 µM]	x	x	x
COc1ccccc1-[n+]1c(C)cc(/C=C2\Sc3ccccc3N2C)cc1C	x	3%	x	-40%	-35%	2.4µM*
CCOC(=O)CSc1nc2cc(C)ccc2cc1C#N	0%	u	14µM*	1.3µM*	0.71µM*	u
O=C(NC(=S)Nc1ccc(N2CCOCC2)c(Cl)c1)C(c1ccccc1)c1ccccc1	-1%	-3%	3%	3%	-1%	9%
COC(=O)c1ccc(OCCOc2ccccc2C)cc1	x	3%	x	10%	2%	u
CN(C)CCCNS(=O)(=O)c1cc(Cl)ccc1Cl	-1%	18µM*	11%	17%	-1%	6%
COc1cc(-c2nc3cnccn3c2Nc2ccc(C(C)C)cc2)ccc1O	20%	14%	-9%	-2%	-2%	-1%
CCc1cccc(NC(=O)CCS(=O)(=O)c2cc3c4c(c2)CCN4C(=O)CC3)c1	x	x	x	x	x	2%
O=C(Nc1nnc(COc2ccccc2)s1)c1ccco1	-1%	5%	19%	-5%	-2%	-13%
CCn1c(SCCOc2ccc(Cl)cc2)nnc1-c1cccs1	12%	-13%	-23%	0%	-2%	-2%
COc1cc(/C=N/N=C2/NC(=O)C(Cc3ccccc3)S2)ccc1O (stereo not given)	-4%	25%	66%	-2%	7%	2.4µM*
O=C(NCC1CCOCC1)c1cc(COc2cccc(C(F)(F)F)c2)on1	x	-9%	x	1%	-1%	0%
COc1ccccc1C(=O)Nc1ccc2c(c1)nc(CCNC(=O)c1ccco1)n2C	x	8%	x	4%	-18%	u
COc1ccc(C(=O)Nc2cccc3ccccc23)cc1	x	13%	x	u	u	19µM*
COc1ccc(Cl)cc1NC(=O)N1CCN(S(=O)(=O)c2ccc3c(ccn3C)c2)CC1	x	x	x	x	x	-3%
CCN=c1scc(-c2ccco2)n1/N=C/c1ccc(O)cc1	4%	12µM*	u	u	u	6.7µM*
Cc1cc([N+](=O)[O-])ccc1NC(=O)c1cncc(Br)c1	2%	-5%	-4%	1%	-3%	2%
Nc1nc(N)nc(-c2ccccc2)n1	-3%	0%	6%	2%	0%	-2%
O=[N+]([O-])c1nn(-c2ccc3c(c2)OCCO3)n(O)c1=NC1CCCC1	-20%	u	-15%	u	8%	-11%
CN(C)S(=O)(=O)c1ccc(-c2csc(N/N=C/c3ccc(O)cc3)n2)cc1	x	u	x	-34%	-20%	11µM*
SMILES	KinaseGlo FLuc	ELG1 genotox	SMN2 splice up	Rab9 prom act	NPC1 prom act	FLuc modulator
Cc1nn(C)cc1/C=N/NC(=O)c1ccc2c(c1)OCO2	-9%	13%	-16%	-41%	0%	17µM*
Cc1ccc(C(=O)C(C)OC(=O)c2ccccc2[N+](=O)[O-])cc1 (stereo not given)	1%	7.3µM*	13µM*	1.6µM*	0.89µM*	1.1µM*
COc1cc(Cl)c(C)cc1NC(=O)c1cnn(-c2ccc(F)cc2F)c1C1CCN(C(=O)OC(C)(C)C)CC1	x	x	x	x	x	-2%
CC(=O)Nc1ccc(N2C(=O)c3cccc4c(O)ccc(c34)C2=O)cc1	x	0%	x	1%	0%	u
Nc1[nH]n(-c2ccccc2)c(=O)c1N=Nc1ccc2c(c1)OCO2	x	u	x	3.2µM*	3.5µM*	2.4µM*
Cc1cccc(OCC(=O)Nc2nonc2-c2ccc(Br)cc2)c1C	x	x	x	x	x	-5%
O=[N+]([O-])c1ccc(Cl)c(S(=O)(=O)Nc2ccc(-c3ccc(N4CCCC4)nn3)cc2)c1	x	6%	x	-3%	-1%	21µM*
COc1cccc(C(=O)NCc2ccc(-c3nc4ccccc4s3)cc2)c1	-4%	21µM*	u	u	10%	2.7µM*
Cc1ccc(NC(=O)N2CCCc3ccccc32)cc1C	x	u	x	20%	17%	21µM*
CCc1nnc2c(Nc3ccc(N(CC)CC)cc3C)nc3ccccc3n12	x	x	x	x	x	-20%
O=CN(/C=C1\Sc2ccccc2C1=O)Cc1ccccc1	-4%	u	-4%	18%	10%	11µM*
CCOC(=O)c1c(/N=C/N(C)C)sc(/C=N/Nc2ccccc2)c1-c1ccccc1Cl	x	-2%	x	2%	-3%	12µM*
COc1ccc2nc(NC(=O)c3ccc(NS(=O)(=O)c4cccs4)cc3)sc2c1	-1%	-2%	-12%	-2%	3%	4.8µM*
COc1ccc(-c2cc(-c3ccc4c(c3)NC(=O)CO4)nc3c2COc2ccc(F)cc2-3)cc1	x	x	3%	x	x	-5%
CC(=O)Oc1ccc(C(=O)Nc2nnc(C)s2)cc1	-3%	u	26%	21%	25%	21µM*
Cc1cc(/C=C(\C#N)C(=O)Nc2ccccc2)c(C)n1-c1ccc(C(=O)O)cc1	x	-4%	x	0%	3%	-5%
COCCCn1c(SCC(=O)Nc2ccc(C)cc2)nc2ccccc2c1=O	-6%	13%	x	18%	13%	24µM*
Cc1cc(=O)[nH]c(N/N=C/c2ccc([N+](=O)[O-])cc2)n1	3%	10%	-10%	0%	-2%	-1%
CN1CCc2c(sc3c2C(=O)NC(c2cccc(OC(=O)c4cccs4)c2)N3)C1 (stereo not given)	2%	19%	u	3%	1%	17µM*
